The whole screen tested about 98,000 compounds, of which about 4,900 (5%) were called active. For the sample, actives were picked, then their nearest neighbours and some compounds at random. Values without a mark were called inactive. Cut-off read from the data, not from the text of the source: active = inhibition above about 30%; inactive = the rest.
Test: growth inhibition of yeast control strain, primary screen, counter-screen for post-Golgi transport modulator project (AID 738)
Details: efflux-deficient yeast background strain, growth absorbance A615, 16 h; at 10 µM; active compounds read high

| SMILES | inhibition |
| --- | --- |
| N#Cc1nc(-c2ccc(OCc3ccccc3)cc2)oc1NCCCN1CCOCC1 | 14.1% |
| O=c1oc2c(CN3CCCCC3)c(O)ccc2c2c1CCCCC2 | -5.61% |
| CC(=O)Nc1cccc(/C(C)=N/NC(=O)c2ccccc2Cl)c1 | 5.79% |
| CCn1c(SCCC(C)C)nnc1-c1c[nH]c2ccccc12 | 56.1% (active) |
| O=C(COc1ccccc1)NCc1ccc2c(c1)OCO2 | 9.88% |
| COC(=O)c1cc(C(=O)OC)cc(N2C(=O)CC(N3CCN(c4ccccc4)CC3)C2=O)c1 (configuration not stated) | -1.95% |
| CN(Cc1ccccc1)C(=O)CCNC(=O)Cn1cnc2ccccc2c1=O | 32.8% (active) |
| Cc1ccc(-c2nc3c(cnn3-c3ccccc3)c(=O)o2)cc1 | 15.6% |
| O=C(Nc1ccc(Oc2ccccc2)cc1)c1ccco1 | -0.32% |
| Cc1cc(C)n(-c2nc(SCC(=O)N3CCCC3)c3c4c(sc3n2)CCCC4)n1 | 24.5% |
| COCCNC(=O)COc1ccc(C)c(C)c1 | -10.9% |
| Cc1cccc(N2CCN(C(c3ccccc3)c3nnnn3CC3CCCO3)CC2)c1C (configuration not stated) | 44.4% (active) |
| Brc1ccc(C2=CC(c3ccco3)n3ncnc3N2)cc1 (configuration not stated) | 19.2% |
| CC(C)Oc1ccc(CCc2n[nH]c(=S)n2Cc2ccccc2)cc1 | -1.67% |
| Cc1cc(C)c(NC(=O)CS(=O)CC(=O)Nc2cccnc2)c(C)c1 (configuration not stated) | -5.42% |
| O=C(Nc1ccccc1)c1nnsc1S(=O)(=O)c1ccc(Cl)cc1 | 97.8% (active) |
| O=C(CSc1nnc(-c2ccccc2)o1)N1CCOCC1 | 7.42% |
| COc1ccc(OCC(=O)NNC(=O)c2ccc(-c3ccccc3)cc2)cc1 | -1.92% |
| CCOC(=O)c1c(NC(=S)NC(=O)c2ccco2)sc2c1CCCC2 | 3.33% |
| COc1ccc(OC)c(Nc2nc(-c3ccc(O)c(O)c3)cs2)c1 | 34.6% (active) |
| COc1ccccc1N1CCN(C(=O)c2cc(-c3ccc(Br)cc3)on2)CC1 | 33.2% (active) |

| SMILES | inhibition |
| --- | --- |
| CSc1ccc(S(=O)(=O)NC2CCCCC2)cc1 | 10.7% |
| CNC(=O)c1csc(-c2ccccc2)n1 | -5.25% |
| O=C(NCc1ccco1)c1cc2sccc2n1Cc1ccc(F)cc1 | 27.8% |
| S=C(NCCC1=CCCCC1)Nc1ccccc1 | 2.15% |
| COc1cccc(/C=N/NC(=O)c2cccc([N+](=O)[O-])c2)c1OS(=O)(=O)c1ccc(C)cc1 | 6.93% |
| O=C(O)COc1ccc(-c2nccc(-c3cccs3)n2)cc1 | 0.28% |
| COC(=O)c1cc(OC)ccc1-c1ccc(OC)cc1 | 18.8% |
| COc1ccc(NC(=O)Nc2ccc3nc(C)c(C)nc3c2)cc1 | 8.79% |
| CCCc1nc2ccccc2c(C(=O)OCC(=O)c2ccc3c(c2)NC(=O)CO3)c1CC | 2.23% |
| Cn1cccc1C1(C(F)(F)F)NCCNC1=O (configuration not stated) | 48.1% (active) |
| Cc1ccsc1C(C(=O)NC1CCCCC1)N(C(=O)Cc1cccs1)C1CC1 (configuration not stated) | 34.2% (active) |
| COc1cccc2c1OCC(C(=O)NCc1ccc(Cl)cc1Cl)=C2 | 9.54% |
| CCCCC(CCC(=O)Nc1ccc(C(=O)OCC)cc1)C(=O)O (configuration not stated) | -4.81% |
| CNC(=S)N1N=C(c2ccccc2)CC1c1ccc(Br)cc1 (configuration not stated) | 80.4% (active) |
| CCc1ccc(CNC(=O)CCc2nc(-c3cccs3)no2)cc1 | 7.1% |
| CCOc1cc(-c2cc(-c3ccc(OC)cc3)nc(N)c2C#N)ccc1O | -2.55% |
| Cc1cc(C(F)F)n2nc(C(=O)Nc3ccc(S(=O)(=O)NC45CC6CC(CC(C6)C4)C5)cc3)nc2n1 | 2.49% |
| O=C1NC(Nc2nc3ccccc3s2)(C(F)(F)F)C(=O)N1C1CCCCC1 (configuration not stated) | 47.7% (active) |
| Cc1cccc2cc(CN(Cc3cccs3)C(c3nnnn3C3CCCC3)C(C)C)c(=O)[nH]c12 (configuration not stated) | 23% |
| Cc1ccc2c(c1)c1ncnc(N3CCc4ccccc4C3)c1n2C | 30% (active) |
| C=CCOC(=O)C1=C(C)NC(SCC(=O)OCC)=C(C#N)C1c1ccc(C)cc1 (configuration not stated) | 18.4% |

| SMILES | inhibition |
| --- | --- |
| Cc1ccc2c(c1)c1ncn(CCC3=CCCCC3)c(=O)c1n2C | 21.9% |
| O=C(N/N=C/c1ccsc1)c1cc(O)cc(O)c1 | 1.53% |
| CCOc1ccc(OCC)c(NC(=O)CN(C)S(=O)(=O)c2cccc3nsnc23)c1 | 0.74% |
| O=C(NCCc1ccccc1)c1ccc(NC2=NC3CS(=O)(=O)CC3S2)cc1 (configuration not stated) | -1.06% |
| O=c1cc(C(F)(F)F)[nH]c(=O)n1C1CCCCC1 | 23.5% |
| S=C(NCc1ccc(Cl)cc1)NC12CC3CC(CC(C3)C1)C2 | 69.2% (active) |
| Cc1cc(C=O)c(C)n1-c1ccc(NC2CCCCC2)c([N+](=O)[O-])c1 | 39% (active) |
| Cc1cccc(C(=O)Nc2ccccc2-c2nnn(CC(=O)Nc3ccc4c(c3)OCCO4)n2)c1 | 6.95% |
| Cc1ccc(/C=N/NC(=O)C(NC(=O)c2ccccc2)c2n[nH]c(=O)c3ccccc23)cc1 (configuration not stated) | 13.9% |
| COc1cc(OC)cc(C(=O)NC2CCN(C(=O)N3c4ccccc4Sc4ccccc43)CC2)c1 | 4.32% |
| CCCCCCOC(=O)NCC(O)c1ccccc1 (configuration not stated) | 4.19% |
| O=C1OC(c2ccc(Cl)cc2)=N/C1=C\c1cccnc1 | -10.4% |
| Cc1ccc(-c2nnc(-n3nnc4ccccc43)c3ccccc23)cc1 | 12% |
| COCCCn1c(SCc2cccc(OC)c2)nc2cc(OC)c(OC)cc2c1=N | 21.9% |
| O=C(CSc1nnnn1C1CCCC1)Nc1ccc2c(c1)OCCO2 | -2.44% |
| CCOc1ccc(C(=O)Nc2cc(OC)ccc2OC)cc1 | -3.51% |
| COc1cc(OC)c(NC(=O)c2ccc(Br)o2)cc1Cl | 2.65% |
| CC1=NN(C(=O)c2ccccc2Br)C(O)(c2cccnc2)C1 (configuration not stated) | 9.36% |
| COc1ccc(CCNC(=O)c2ccco2)cc1 | 14.4% |
| COc1ccc(CCn2nnnc2C(c2ccccc2)N2CCN(C)CC2)cc1OC (configuration not stated) | 22.5% |
